In PubChem BioAssay (NCI) one finds growth data, which are given here for 14 molecules.

About 83,000 compounds went through this panel and 20% of them were active in at least one assay; those are over-represented in the sample as a whole.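 Step 1: grow cells in 96-well plates. Step 2: add test compound at a single concentration. Step 3: incubate 48 h. Step 4: record percent growth.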 A number with no mark means an inactive call. Calls of active or inactive are those of the source. How the source made its calls: active means growth percent below 10; inactive means the rest.

The experiment concerns HL-60(TB) leukemia. The experiment in a line: NCI-60 one-dose screen, 48 h (100 = growth as untreated, 0 = no growth, -100 = all killed). As to conditions: 10 µM unless noted.
Consider `Nc1ccc2c(c1)C1(CCC2)NC(=O)NC1=O` (centres undefined), for which the growth was 93.1%. As for `Cn1c(=O)[nH]c(=O)c2nc3c(nc21)-c1ccccc1C3=O`, the figure is 101%; as for `CNC(C)[C@H]1CCC2C3CC=C4C(=O)[C@@H](NC(=O)C=C(C)C)CC[C@]4(C)C3CC[C@@]21C` (some centres undefined), -67% (active); as for `Brc1ccc(Cn2nnnc2-c2ccn(-c3ccccc3)n2)cc1`, 69.1%. As for `C=C1CC[C@@]2(C#N)[C@H]3[C@H](CC[C@@H]2C)[C@@H](C)C[C@@H](CC(C)(C)C#N)[C@H]13`, the figure is 21.8%; as for `COc1ccc(/C=N/OCC(O)CNCc2ccccc2)cc1OC1CCCC1` (centres undefined), 105%; as for `CC(=O)c1c[nH]c2ccc(-c3ccnc(Nc4ccc(NC(=O)c5cccc(F)c5)c(CN5CCOCC5)c4)n3)cc12`, -24.8% (active).

In the case of `COc1ccc(Cn2nc3c(c2-c2cc(OC)c(OC)c(OC)c2)-c2oncc2CC3)cc1`, the growth is 54.4%. Regarding `COc1ccc(NC(=O)Nc2ccccc2CNc2nc(Nc3ccc(OCCN4CCCC4)cc3)ncc2Cl)cc1`, the growth was -43.7% (active). As for `CCN(CC)Cc1cc(Nc2cc(C(F)(F)F)c(C#N)c3nc4ccccc4n23)ccc1O`, the figure is -10.9% (active). As to `COc1ccccc1Cn1cc2c(c1-c1ccccc1)CCc1cnoc1-2`, the growth is 19.4%.

Regarding `COc1ccc(CSc2nnc(SCC(=O)Nc3ccc(Cl)cc3)s2)cc1`, the growth was 56.9%.

In the case of `CS(=O)(=O)N(c1cc(-c2ccc3ncnc(Nc4cccc(Cl)c4)c3c2)cnc1Cl)S(C)(=O)=O`, the growth was 8.46% (active). As to `Cc1nc2sccn2c1-c1csc(Nc2ccccc2Cl)n1`, the growth is 19.2%.
